Structures are written as SMILES. Results filed as inconclusive are left out. More than one record can exist for a structure, and the calls need not agree. A number with no mark means an inactive call. The source made the active and inactive calls. Calls come from the whole dose curve; as a rule, active = well fitted curve in the direction sought with a large enough effect; inconclusive = small, poorly fitted or top-dose-only effect, or another doubt; inactive = no such curve, though single readings can be large; an effect the other way counts as inactive or inconclusive.

The target of test [1] is Cytochrome P450 3A7 (Homo sapiens) (UniProt P24462). As to the kind of experiment: Cytochrome P450 family 3 subfamily A member 7 (CYP3A7) small molecule antagonists: luciferase biochemical qHTS assay (AID 1963596). For activity change, negative = inhibition: % is set by controls: 0 for no effect and ±100 for the full control effect. Note: nearly all actives have a fitted effect of over 40% in size. Note: potency is the fitted concentration of half-maximal effect. An outline of the steps:
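Compounds were screened in qHTS format for interference with CYP3A7 turnover of a proluciferin substrate. Reactions ran 1 h at room temperature after NADPH regeneration solution was added, then luciferin product was detected by luminescence.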
Background: In qHTS, concentration-response curves come from the screen itself.

Test [2] is described as follows: Viability qHTS for spleen associated tyrosine kinase inhibitor (SYKi) naive MV4-11 cells (AID 1963823). Note: nearly all actives have a fitted effect of over 40% in size. Note: potency is the fitted concentration of half-maximal effect. An outline of the steps: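 SYK inhibitor-naive MV4-11 cells, 500 per well, exposed to compounds for 72 hr at 37 C, 5% CO2. Viability read as CellTiter-Glo luminescence after 10 min at room temperature.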
Test [3] is described as follows: Viability qHTS for spleen associated tyrosine kinase inhibitor (SYKi) drug resistant MV4-11 cells (AID 1963824). Note: nearly all actives have a fitted effect of over 35% in size. Note: potency is the fitted concentration of half-maximal effect. In a few lines: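 SYK inhibitor-resistant MV4-11 AML cells, 500 per well, added to predispensed compounds and incubated 72 hr at 37 C, 5% CO2. Viability measured by CellTiter-Glo luminescence after 10 min at room temperature.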
A short description of test [4]: Quantitative highthroughput screen to assess conditional lethalithy of NOMO1 cells grown in RPMI1640 with untreated serum (RPMI+s) (AID 1963876).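 For Viability: 100% = DMSO wells and 0% = empty wells without cells.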 Note: nearly all actives have a fitted effect of over 35% in size. Note: potency is the fitted concentration of half-maximal effect. In a few lines:
(§1)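 Each medium arm—HPLM with 10% dialyzed FBS, or RPMI1640 with 5 mM glucose and 10% untreated or dialyzed FBS—was screened against an 11-point, 3-fold compound titration for 48 h at 37 °C, with CellTiter-Glo luminescence as endpoint.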

Test [5] can be described thus: Quantitative highthroughput screen to assess conditional lethalithy of NOMO1 cells grown in RPMI1640 with dialyzed fetal bovine serum (RPMI+ds) (AID 1963877).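 For Viability: series mostly up to about 46 µM; 100% = DMSO control wells and 0% = empty wells.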 Note: nearly all actives have a fitted effect of over 30% in size. Note: potency is the fitted concentration of half-maximal effect. An outline of the steps:
as §1

Test [6] can be described thus: Quantitative highthroughput screen to assess conditional lethalithy of NOMO1 cells grown in Human Plasma-Like Medium with dialyzed fetal bovine serum (HPLM+ds) (AID 1963878).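 For Viability: 100% = DMSO wells and 0% = empty wells on each plate.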 Note: nearly all actives have a fitted effect of over 35% in size. Note: potency is the fitted concentration of half-maximal effect. An outline of the steps:
as §1

A short description of test [7]: Quantitative highthroughput screen to assess conditional lethalithy of P12 Ichikawa cells grown in Human Plasma-Like Medium with dialyzed fetal bovine serum (HPLM+ds) (AID 1963879). Note: series mostly up to about 46 µM; nearly all actives have a fitted effect of over 35% in size. Conditions: Potency: viability. In a few lines: as §1
Test [8] can be described thus: Quantitative highthroughput screen to assess conditional lethalithy of P12 Ichikawa cells grown in RPMI1640 with dialyzed fetal bovine serum (RPMI+ds) (AID 1963880). The settings on record: Potency: P12-Ichikawa viability. In a few lines:
as §1

Test [9] can be described thus: Quantitative highthroughput screen to assess conditional lethalithy of P12 Ichikawa cells grown in RPMI1640 with untreated serum (RPMI+s) (AID 1963881). The settings on record: Potency: viability. In a few lines: as §1
Test [10] can be described thus: Quantitative highthroughput screen to assess conditional lethalithy of SEM cells grown in Human Plasma-Like Medium with dialyzed fetal bovine serum (HPLM+ds) (AID 1963882). An outline of the steps:
as §1

Test [11] can be described thus: Quantitative highthroughput screen to assess conditional lethalithy of SEM cells grown in RPMI1640 with unreated serum (RPMI+s) (AID 1963883). An outline of the steps: as §1
The nature of test [12]: Quantitative highthroughput screen to assess conditional lethalithy of SEM cells grown in RPMI1640 with dialyzed fetal bovine serum (RPMI+ds) (AID 1963884). An outline of the steps: as §1
The nature of test [13]: Cellular viability qHTS for adrenocortical cancer (ACC) cell line SW-13 (AID 1963989).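 Note: cells grown in serum-free medium with ITS supplement; % is set by controls: 0 for no effect and ±100 for the full control effect; nearly all actives have a fitted effect of over 65% in size.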 Conditions: SW-13 ACC cells viability, CellTiter-Glo, 48 h; activity (max response): hits give low values. An outline of the steps: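 Luminescent ATP read-out (CellTiter-Glo, 20 min at room temperature) measured metabolically competent SW-13 cells after 48 h compound treatment. Final concentrations spanned up to 46 uM; bortezomib served as positive control.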

Test [14] in a line: Cellular viability qHTS for adrenocortical cancer (ACC) cell line NCI-H295R (AID 1963990).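 Note: 0% = DMSO only wells and -100% = full killing with cytotoxic reference compound; nearly all actives have a fitted effect of over 60% in size.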 An outline of the steps: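 IC50 and maximal efficacy derive from four-parameter logistic modelling of titration curves, with reads scaled between DMSO-only wells (0%) and doxorubicin hydrochloride (100% inhibition). Compounds spanned up to 46 uM over 48 h.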

Sequence of Cytochrome P450 3A7 (Homo sapiens) (P24462 whole entry, looked up): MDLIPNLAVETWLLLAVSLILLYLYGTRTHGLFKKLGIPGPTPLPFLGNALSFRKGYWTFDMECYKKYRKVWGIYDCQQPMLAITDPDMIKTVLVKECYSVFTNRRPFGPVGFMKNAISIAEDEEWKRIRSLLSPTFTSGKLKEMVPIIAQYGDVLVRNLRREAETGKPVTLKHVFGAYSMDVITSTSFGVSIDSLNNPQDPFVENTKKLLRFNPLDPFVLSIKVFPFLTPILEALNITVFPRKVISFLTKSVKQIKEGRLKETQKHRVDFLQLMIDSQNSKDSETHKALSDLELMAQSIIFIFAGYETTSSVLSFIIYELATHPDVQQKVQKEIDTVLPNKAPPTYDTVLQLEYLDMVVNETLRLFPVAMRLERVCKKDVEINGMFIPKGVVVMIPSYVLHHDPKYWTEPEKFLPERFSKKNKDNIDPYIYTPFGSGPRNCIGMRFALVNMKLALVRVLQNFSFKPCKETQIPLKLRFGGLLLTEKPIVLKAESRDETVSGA

As for `CCN(CC)Cc1ccc(C(=O)N(CCc2ccccc2OC)[C@@H]2CCNC2)cc1`, the Potency entry in test [1] is “inactive”. Moreover, the Potency in test [2] and in test [3] was 3.17 µM (active) each time.
As for `COc1ccc(-c2ccc(-c3cn(C(=O)N4CCCCC4c4ccccc4)nn3)cc2)cc1` (stereo unspecified), the Potency entry in test [1] and in test [2] was “inactive” each time. The Potency in test [3] was 0.517 µM (active).
For `CN[C@H](CNC(=O)N1CCC[C@@H]([C@@H](OCCNC(=O)OC)c2cccc(Cl)c2)C1)C[C@H]1CCCOC1`, the Potency entry in test [1], in test [2] and in test [3] was “inactive” throughout.
With `COC(=O)[C@H](CC1C=NC=N1)NCC12CC3CC(CC(C3)C1)C2` (stereo partly specified), the Potency result in test [1], in [2] and in test [3] was “inactive” throughout.
For the compound `COc1cc(C(=O)NC2CCN(C)CC2)ccc1Nc1ncc2c(n1)N(C1CCCC1)CC(F)(F)C(=O)N2C`, the Potency entry in [1] was “inactive”. Further, the Potency in test [2] is 0.0231 µM (active); in test [3] it was 0.0103 µM (active).
Turning to `Cc1coc2c1C(=O)C(=O)c1c-2ccc2c1CCCC2(C)C`, the Potency result in test [1], in test [4], in test [5], in test [6], in [7] and in [8] was “inactive” each time. In addition, the Potency entry in [9], in test [10], in [11] and in test [12] was “inactive” throughout. In addition, the Potency in [2] and in test [3] was 1.86 µM (active) throughout. Also, the activity (max response) in test [13] was 2.82%.
With `CN(C)c1cc(NC(=O)CNC(C)(C)C)c(O)c2c1C[C@@H]1C[C@H]3[C@H](N(C)C)C(=O)C(C(N)=O)=C(O)[C@@]3(O)C(=O)C1=C2O`, the Potency result in [1], in test [2], in test [3], in test [4], in test [5] and in test [6] was “inactive” each time. Besides, the Potency entry in [7], in [8], in test [9], in [10], in test [11] and in test [12] was “inactive” in each case.
`CC(C)(C)NCc1cc(Nc2ccnc3cc(Cl)ccc23)c2c(c1O)CCCC2`: in test [1], the activity change, negative = inhibition is -5.38% [at 11.5 µM]. Further, the viability (% of control) in test [2] is 90.1% [at 0.588 µM]. Besides, the viability, % of control in test [3] is 102% [at 0.588 µM].
Consider `Cn1c(N2CCCCS2(=O)=O)nc(C(=O)NCc2ccc(F)cc2)c(O)c1=O`, for which the Potency entry in [1], in test [2], in [3], in test [4], in [5] and in [6] was “inactive” throughout. Also, the Potency result in [7], in test [8], in test [9], in [10], in test [11] and in [12] was “inactive” throughout.
As to `COc1ccccc1O`, the Potency entry in [1], in [2] and in [3] was “inactive” in each case.
With `COc1ccc(C(=O)NCc2cc(C(C)C)no2)cc1OC1CCN(C)CC1`, the Potency entry in [1], in [2] and in test [3] was “inactive” each time.
In the case of `CCOC(=O)N1CCC(N2CCC[C@@H](NC(=O)c3ccccc3C)C2)CC1`, the Potency result in [1] is “inactive”. The Potency in test [2] was 16.4 µM (active); in test [3], 14.6 µM (active).
Taken in the same sequence, the figures for `COc1cccc(OC)c1-c1ccc(C[C@H](NC(=O)c2c(Cl)cccc2Cl)C(=O)O)cc1` were “inactive”, “inactive” and “inactive”.
Taken in the same sequence, the figures for `Cc1c(NC(=O)c2cccnc2)c(=O)n(-c2ccccc2)n1C` were “inactive”, “inactive” and “inactive”.
As for `Cc1cnn(-c2ccccc2)c1NC(=O)COCc1ccccc1`, the Potency entry in test [1], in [2] and in [3] was “inactive” each time.
Turning to `CCN1C[C@H](C)n2c(c(O)c3c(=O)n(Cc4ccc(F)c(Cl)c4)nc(C(=O)NC)c32)C1=O`, the Potency entry in [1], in test [2], in test [3], in [7], in [8] and in [9] was “inactive” each time. In addition, the Potency entry in test [10], in [11] and in test [12] was “inactive” in each case. In addition, the Potency in [4] is 23.5 µM (active); in test [5] it was 16.6 µM (active); in [6] it was 16.6 µM (active).
Take `CNC1CN(c2ccc3c(=O)c(C(=O)O)cn(-c4nccs4)c3n2)CC1OC` (stereo unspecified): in test [1], the activity change, negative = inhibition was 23% [at 11.5 µM]. Further, the Potency in [2] was 0.422 µM (active); in [3], 0.376 µM (active).
Take `COc1ccnc(CCc2nc3ncccc3[nH]2)c1`: the Potency result in [1], in test [2] and in [3] was “inactive” each time.
As for `O=C(C1CC1)N1CC[C@@H](Cc2n[nH]c(=O)n2-c2ccc(-c3ccc4occc4c3)cc2)C1`, the Potency in test [1] was 0.536 µM (active); in test [3], 18.6 µM (active). In addition, the Potency entry in [2], in test [4], in test [5], in [6], in test [7] and in test [8] was “inactive” in each case. For the same compound, the Potency result in [9] was “inactive”.
As for `O=C1N=C(N2CCOCC2)CN1c1ccc(Cl)cc1`, the Potency result in test [1], in test [2] and in [3] was “inactive” in each case.
Take `C[C@@H]1CN(c2c(F)c(F)c3c(=O)c(C(=O)O)cn(C4CC4)c3c2F)C[C@H](C)N1`: the Potency result in [1], in [2] and in test [14] was “inactive” each time. The Potency in test [3] is 4.61 µM (active). Further, in [3], the viability, % of control was 79.8% [at 9.25 µM]. The activity (max response) in test [13] was 12.9%.
For `CC(C)(C)C1CCN(C(=O)n2ncc(C(O)(c3ccccc3)c3ccccc3)n2)CC1`, in test [1], the Potency result is “inactive”. For the same compound, the Potency was 20.6 µM (active) in [2] and 8.2 µM (active) in [3].
Regarding `O=C1N(CC2CCCCN2)CCN1c1ccccc1` (stereo unspecified), the Potency entry in test [1], in [2] and in test [3] was “inactive” throughout.
Turning to `O=C(O)CC1CCC(c2ccc(NC(=O)c3nnc(Nc4ccc(F)c(F)c4)o3)cc2)CC1` (stereo unspecified), the Potency result in [1], in test [2] and in [3] was “inactive” in each case.
Take `NC(Cc1c[nH]c2ccccc12)C(=O)NC(CCC(=O)O)C(=O)O` (stereo unspecified): the Potency result in [1] and in test [3] was “inactive” each time. Also, the Potency in [2] is 2.91 µM (active).

(Values after PubChem BioAssay (NCATS).)
